PubChem BioAssay
Results filed as inconclusive are left out. Activity calls are given as the source filed them. Cut-off not given; nearly all actives show AC50 up to about 26 µM.

Experiment: viability loss in pontine glioma line – cell-based, SU-DIPG-XVII, MIPE5.0, CellTiter-Glo, qHTS, dose response (AID 1347060);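 on AC50: cells exposed to compound for 48 hours before viability readout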
Details: CellTiter-Glo ATP luminescence

**Q.** With COc1cc(N2CCN(C)CC2)ccc1Nc1ncc2c(n1)N(C)c1ccccc1C(=O)N2C as the compound, how does the AC50 read?
**A.** Its AC50 is 18.6 µM (active).

**Q.** Which outcome does the source give for Cc1c(-c2ccnn2C)cc(C(=O)NCc2ccc(S(C)(=O)=O)cn2)c(=O)n1-c1cccc(C(F)(F)F)c1 here?
**A.** Its outcome is “inactive”.

**Q.** For COC1CCC(N2C(=O)CNc3ncc(-c4ccc(C(C)(C)O)nc4)nc32)CC1 (centres undefined), which AC50 is on record?
**A.** The AC50 was 9.34 µM (active).

**Q.** With CN1CCN(C2CCC(n3cc(-c4ccc(Oc5ccccc5)cc4)c4c(N)ncnc43)CC2)CC1 (centres undefined) as the compound, how does the AC50 read?
**A.** The AC50 was 1.48 µM (active).

**Q.** For CN1CCN(C(=O)[C@H]2[C@@H](C(=O)O)[C@H]3CC[C@@H]2O3)CC1, which outcome is on record?
**A.** The outcome was “inactive”.

**Q.** Which AC50 does the source give for C[C@@H]1COCCN1c1cc(-c2ccnn2C)c2ccnc(-c3ccn[nH]3)c2n1 here?
**A.** The AC50 was 1.48 µM (active).

**Q.** Which AC50 does the source give for C[C@@H](OC[C@@]1(c2ccccc2)CC[C@]2(CCC(=O)N2)CN1)c1cc(C(F)(F)F)cc(C(F)(F)F)c1 here?
**A.** Its AC50 is 20.9 µM (active).

**Q.** With COC(=O)c1ccc([C@H]2c3[nH]c4ccccc4c3C[C@H](C(=O)OC)N2C(=O)CCl)cc1 as the compound, how does the AC50 read?
**A.** The AC50 was 13.2 µM (active).

**Q.** With O=C(Nc1nnc(-c2ccco2)o1)c1cc(-c2ccccc2)nc2ccccc12 as the compound, how does the AC50 read?
**A.** The AC50 was 26.3 µM (active).

**Q.** For COc1c(C)cc(NC(=O)c2nn(Cc3ccc(F)cc3)c3c2CN(C(=O)c2ccc[nH]2)C[C@]3(C)C(N)=O)cc1C, which outcome is on record?
**A.** The outcome was “inactive”.

**Q.** Which outcome does the source give for O=C([O-])C[O-].[Pt+2] here?
**A.** The outcome was “inactive”.

**Q.** With COc1cccc(-c2c(C)n(Cc3c(F)cccc3C(F)(F)F)c(=O)n(C[C@H](NCCCC(=O)O)c3ccccc3)c2=O)c1F as the compound, how does the outcome read?
**A.** Its outcome is “inactive”.

**Q.** Which AC50 does the source give for CNCCCOc1cc(F)c(-c2c(Cl)nc3ncnn3c2N[C@@H](C)C(F)(F)F)c(F)c1 here?
**A.** The AC50 was 0.0833 µM (active).

**Q.** Which AC50 does the source give for COCCNCc1ccc(-c2cc3nccc(Oc4ccc(NC(=S)NC(=O)Cc5ccc(F)cc5)cc4F)c3s2)nc1 here?
**A.** Its AC50 is 7.42 µM (active).

**Q.** With O=c1c(-c2ccc(O)cc2)coc2c([C@@H]3O[C@H](CO)[C@@H](O)[C@H](O)[C@H]3O)c(O)ccc12 as the compound, how does the outcome read?
**A.** Its outcome is “inactive”.

**Q.** With Cc1c(NC(=O)c2cc3c(s2)CCCC3)cccc1-c1cn(C)c(=O)c(Nc2ccc(C3C(=O)N(C)CCN3C)cc2)n1 (centres undefined) as the compound, how does the AC50 read?
**A.** Its AC50 is 23.5 µM (active).

**Q.** For COc1ccc2c(c1)CC[C@@H](CN(C)CC(=O)O)[C@H]2c1ccccc1, which outcome is on record?
**A.** Its outcome is “inactive”.

**Q.** For COc1ccc2[nH]c(C(=O)N3CCC(CC(C)(C)O)CC3)cc2c1, which outcome is on record?
**A.** The outcome was “inactive”.

**Q.** For Oc1ccc([C@@H]2Oc3ccc(O)cc3[C@@H]3CCC[C@@H]32)cc1, which AC50 is on record?
**A.** Its AC50 is 13.2 µM (active).

**Q.** For Cc1ccc(-c2nn(C(C)(C)CNC(=O)c3ccncc3)c3ncnc(N)c23)cc1, which AC50 is on record?
**A.** The AC50 was 10.5 µM (active).

**Q.** Which outcome does the source give for N[C@@H](CCC(=O)O)C(=O)N[C@@H](Cc1c[nH]c2ccccc12)C(=O)O here?
**A.** Its outcome is “inactive”.

**Q.** For CCS(=O)(=O)N1CC(CC#N)(n2cc(-c3ncnc4[nH]ccc34)cn2)C1, which AC50 is on record?
**A.** The AC50 was 18.6 µM (active).

**Q.** Which AC50 does the source give for NC(=O)[C@H]1CCS[C@@H]2C[C@]3(CCCN3C(=O)Cc3ccc(NC(=O)COc4ccc(Cl)cc4Cl)cc3)C(=O)N12 here?
**A.** The AC50 was 4.17 µM (active).

**Q.** Which outcome does the source give for Nc1cc(COc2c(Cl)cc(C[C@H](N)C(=O)O)cc2Cl)c2oc(-c3ccccc3)nc2c1 here?
**A.** Its outcome is “inactive”.

**Q.** Which outcome does the source give for CC[C@H](NC(=O)[C@H](CS(=O)(=O)CC1CC1)N[C@@H](c1ccc(F)cc1)C(F)(F)F)C(=O)C(=O)NC1CC1 here?
**A.** The outcome was “inactive”.

**Q.** For CO[C@@H]1C(N(C)C(=O)c2ccccc2)C[C@H]2O[C@]1(C)n1c3ccccc3c3c4c(c5c6ccccc6n2c5c31)C(=O)NC4=O (some centres undefined), which AC50 is on record?
**A.** The AC50 was 0.934 µM (active).

**Q.** With COc1ccc(S(=O)(=O)N[C@@H](CNc2nc(C)nc(N3CCC(c4ccc5c(n4)NCCC5)CC3)c2C)C(=O)O)cc1 as the compound, how does the outcome read?
**A.** The outcome was “inactive”.

**Q.** Which AC50 does the source give for Cc1nnc(C[C@@H]2C=C(c3ccc(Cl)cc3)c3ccccc3-n3c(C)nnc32)o1 here?
**A.** The AC50 was 26.3 µM (active).

**Q.** For O=C1NC(=O)[C@@H](c2c[nH]c3ccccc23)[C@H]1c1cn2c3c(cccc13)CCC2, which AC50 is on record?
**A.** Its AC50 is 0.525 µM (active).

**Q.** Which outcome does the source give for O=C(Nc1nccs1)C(c1cc(F)ccc1O)N1Cc2ccccc2C1=O (centres undefined) here?
**A.** Its outcome is “inactive”.

**Q.** For Fc1ccc2[nH]ccc2c1-c1nc(N2CCOCC2)c2sc(CN3CCN(CC4CC4)CC3)cc2n1, which AC50 is on record?
**A.** The AC50 was 20.9 µM (active).

**Q.** For CCc1c(C(=O)NNC(=O)[C@@H](O)c2cc(F)cc(F)c2)ccc(O)c1C, which outcome is on record?
**A.** Its outcome is “inactive”.

**Q.** For C=CC(=O)N1CCC[C@H](n2c(=O)n(-c3ccc(Oc4ccccc4)cc3)c3c(N)ncnc32)C1, which AC50 is on record?
**A.** The AC50 was 0.59 µM (active).

**Q.** Which AC50 does the source give for CCC[C@H](N[C@H]1CCc2cc(F)cc(F)c2C1)C(=O)Nc1cn(C(C)(C)CNCC(C)(C)C)cn1 here?
**A.** The AC50 was 33.2 µM (active).

**Q.** For CCCCCCCCCCCCCCCCOCCCOP(=O)(O)COC(CO)Cn1ccc(N)nc1=O (centres undefined), which outcome is on record?
**A.** The outcome was “inactive”.

**Q.** With CN[C@@H](C)C(=O)N[C@H](C(=O)N1CCC[C@H]1c1nc(C(=O)c2ccc(F)cc2)cs1)C1CCCCC1 as the compound, how does the outcome read?
**A.** The outcome was “inactive”.

**Q.** For C[C@@H](Oc1cc(-n2cnc3ccc(CN4CCN(C)CC4)cc32)sc1C(N)=O)c1ccccc1C(F)(F)F, which AC50 is on record?
**A.** Its AC50 is 0.0525 µM (active).

**Q.** Which outcome does the source give for COc1ccc(C(=O)N2CCN(C(=O)/C=C/c3ccc(Br)cc3)CC2)cc1 here?
**A.** Its outcome is “inactive”.

**Q.** Which AC50 does the source give for COc1ccc2[nH]c3c(c2c1)CCN[C@]31CS[C@@H]2c3c(OC(C)=O)c(C)c4c(c3[C@H](COC1=O)N1[C@@H]2[C@H]2c3c(cc(C)c(OC)c3O)C[C@@H]([C@@H]1O)N2C)OCO4 here?
**A.** Its AC50 is 0.000959 µM (active).
